This passage reports Potency and activity change, negative = inhibition results from PubChem BioAssay AID893 (National Center for Advancing Translational Sciences (NCATS), 2007).

Molecules are shown by their SMILES. Where “and” joins values, the source holds several entries; their conditions need not be identical. Equal entries are not always repeated. Hit rate of the full screen: of about 75,000 compounds, about 5,700 (7.6%) were called active. Where a call stands in place of a potency, no number is given. Roughly 7% stayed inconclusive and do not appear here. Only a selection was taken, and actives are over-represented in it overall. Values without a mark were called inactive. The call rests on the fitted dose curve; in most records, active means well fitted inhibition curve with a large enough effect; inconclusive means small, poorly fitted or top-dose-only effect; inactive means no such curve, though single readings can be large or run the other way.
Potency means the concentration at half of the fitted maximal effect.

In this experiment the target is 3-hydroxyacyl-CoA dehydrogenase type-2 (Homo sapiens) (UniProt Q99714). In words: qHTS Assay for Inhibitors of HSD17B4, hydroxysteroid (17-beta) dehydrogenase 4. Further: nearly all actives have a fitted effect of over 70% in size. Particulars: recombinant HSD17B10, NADH fluorescence kinetic; series mostly up to 57.1 µM. An excerpt:
Assay Overview: NIH Molecular Libraries Screening Centers Network [MLSCN] NIH Chemical Genomics Center [NCGC] Structural Genomics Consortium [SGC] Grant number: None HADH2: Hydroxyacyl-Coenzyme A dehydrogenase, type II, was supplied by researchers at the Structural Genomics Consortium, Oxford University lab (PI Udo Oppermann). The mitochondrial enzyme 17-hydroxysteroid dehydrogenase type 10 (HSD17-10) previously classified as type II hydroxyacyl-CoA dehydrogenase (HADH2) catalyzes the NAD+ dependent oxidation of a variety of substrates including acyl-CoAs, androgens and neurosteroids as well as bile acids(Shafqat N, Marschall HU, Filling C, et al. Biochemical Journal. 2003;376(Pt 1):49-60). […] The enzyme was produced by E.coli fermentation as His-tagged recombinant for the purpose of X-ray structure determination, and had been mass-spectrometry characterized. Inhibition of HADH2 activity was screened by utilizing beta-hydroxybutyryl coenzyme A as an electron donor and NAD+ as an electron acceptor/cofactor. An increase in the fluorescence intensity due to conversion of NAD+ to NADH was used to measure the enzyme activity.
Assay Protocol: Buffer: 100 mM Tris-HCl pH 9.0, containing 0.01 % Tween-20. Reagents/Controls: Buffer in columns 3 and 4 as negative control (no enzyme). Substrate/cofactor solution: 1 mM NAD+ and 90 uM beta-hydroxybutyryl coenzyme A (Sigma-Aldrich, St. Louis, MO) final concentrations dispensed throughout the plate. Enzyme: 20 nM HADH2 final concentration in columns 1, 2, 5-48. Column 1 is neutral (100% activity). Column 2 contained titration of apomorphine (Sigma-Aldrich, A 4393, PubChem CID 2215, top concentration 500 uM, then 1:2 dilution in duplicate) Assay Steps: Three uL of enzyme were dispensed to 1536-well Greiner black solid bottom plates. Compounds and controls (23 nL) were transferred via Kalypsys PinTool. The plates were incubated for 15 min at room temperature, and then 1 uL of substrate/cofactor solution was added to start the reaction. The plates were immediately transferred to and read every 30 seconds for 4 min on ViewLux High-throughput CCD imager (Perkin-Elmer) using 360 nm excitation and 450 nm emission fluorescence protocol. The fluorescence intensity difference between the last and the first time points was used to compute reaction progress.
Take `CC1(C)Cc2cccc(OCC(=O)Nc3nccs3)c2O1`: the Potency entry was “inactive”.
In the case of `CCOC(=O)C1CCCN(C(=O)c2ccc(CS(=O)(=O)c3ccc(Br)cc3)o2)C1` (stereo not drawn), the Potency result was “inactive”.
On the same count and under the same terms, the value for `c1coc(-c2nc3nc4ccccc4n3nc2-c2ccco2)c1` was “inactive”.
The same measure, in the same setting: the value for `O=C(O)c1ccc(Cl)c(S(=O)(=O)Nc2ccccc2Cl)c1` was “inactive”.
The same measure, in the same setting: the value for `N[C@H](C(=O)O)c1ccc(C(=O)O)c(O)c1` was 39.8 µM (active); that for `O=C(N1CCOCC1)N(Cc1ccccc1)c1ccccn1` was “inactive”; that for `COC(=O)C1C(=O)CC(C)(O)C(C(=O)OC)C1c1ccc2c(c1)OCO2` (stereo not drawn) was “inactive”.
Take `COc1c(C)c2c(c(O)c1C/C=C(\C)CCC(=O)O)C(=O)OC2`: the Potency is 12.6 µM (active) and 25.1 µM (active).
Consider `C=CCOC(=O)C(C(C)=O)C(NC(=O)OC)c1ccccc1` (stereo not drawn), for which the activity change, negative = inhibition is 10.6% [at 11.4 µM].
Consider `Cc1ccnc(SCCn2c(N(C)Cc3ccccc3)nc3c2c(=O)n(C)c(=O)n3C)n1`, for which the Potency is 31.6 µM (active).
The same measure, in the same setting: the value for `O=C(c1cccc(C(=O)N2CCN(c3ccc(F)cc3)CC2)c1)N1CCN(c2ccc(F)cc2)CC1` was “inactive”; that for `CCOC(=O)N1CCN(C(=O)c2n[nH]c(=O)c3ccccc23)CC1` was “inactive”.
The same measure, in the same setting: the value for `Cn1c(=NC(=O)CSCC(=O)N2CCCCC2)sc2ccccc21` was “inactive”.
Same read-out and setting: the value for `O=C1C(c2[nH]c3ccccc3c2O)=Nc2ccccc21` was 31.6 µM (active); that for `Cc1cc(C)cc(N)c1` was “inactive”; that for `COc1ccc(C2N=C(N)N=C(N)N2c2ccccc2)cc1OC` (stereo not drawn) was “inactive”.
In the case of `COC(=O)[C@@H]1CC[C@H](C)[C@@H](c2ccc(C)cc2)N1C(=O)c1ccc(/C=N\O[C@@H](C)c2cn([C@H](CO)Cc3ccccc3)nn2)cc1`, the activity change, negative = inhibition was -0.702% [at 11.4 µM] and -3.31% [at 11.4 µM].
Take `CCOC(=O)N1CCN(C(=O)CSc2ccc(Cl)cc2)CC1`: the Potency entry is “inactive”.
On the same count and under the same terms, the value for `CCC1=C(OC(=O)N(CC)CC)N2C(=O)OC(=NCC3CC3)[C@]2(C)[C@H]2C1=CC[C@H]1C(=O)N(CC(=O)OC)C(=O)[C@H]12` was “inactive”; that for `C=C(C)Cn1c(SCC(=O)NCc2ccco2)nc2sc3c(c2c1=O)CCC3` was “inactive”.
For `CC1CCCN(Cc2nc3c(c(=O)n(C)c(=O)n3C)n2CC(=O)c2ccccc2)C1` (stereo not drawn), the Potency entry is “inactive”.
On the same count and under the same terms, the value for `Cc1ccnc(NC(=O)c2ccc(NC(=O)c3ccco3)cc2)c1` was “inactive”.
Take `Cc1nc2nc(COc3ccccc3)[nH]n2c(=O)c1Cc1ccccc1`: the Potency result was “inactive”.
Same read-out and setting: the value for `COc1ccc(-c2nc(CS(=O)CC(=O)NCc3ccccn3)c(C)o2)cc1` (stereo not drawn) was “inactive”; that for `COCCNc1nc(-n2nc(C)cc2C)nc2sc3c(c12)CCCC3` was 25.1 µM (active).
Same read-out and setting: the value for `Fc1ccc2nc(N3CCCCC3)sc2c1` was “inactive”; that for `O=C(NCCN1C(=O)C2C3C=CC(C3)C2C1=O)Nc1ccccn1` (stereo not drawn) was “inactive”; that for `O=C(NCCCN1CCN(C2CCCCC2)CC1)Nc1ccccc1C(F)(F)F` was “inactive”.
Consider `C=C(C)C1CC=C(C)C(O)C1` (stereo not drawn), for which the Potency entry was “inactive”.
Same read-out and setting: the value for `O=C(CCCCn1c(=O)[nH]c2ccccc2c1=O)NCc1ccc2c(c1)OCO2` was “inactive”.
On the same count and under the same terms, the value for `COc1ccc(C(=O)n2nc(-c3ccc(Cl)cc3)nc2N)cc1OC` was “inactive”; that for `c1ccc2c(Nc3ccncc3)nc(-c3ccc4c(c3)OCO4)nc2c1` was 25.1 µM (active).
Regarding `Cc1cc(C)cc(C#CC2C=CC(Oc3ccc(C4CCCC4)cc3)C(CO)O2)c1` (stereo not drawn), the activity change, negative = inhibition was 4.3% [at 11.4 µM].
On to `CC(C)CO`, for which the Potency result is “inactive”.
On to `CCOC(=O)C1CCCCN1Cc1ccc(OC)c(OC)c1OC` (stereo not drawn), for which the Potency entry is “inactive”.
The same measure, in the same setting: the value for `CC(C)NC(=O)N1CCCC2(CCN(C(=O)c3cccn3C)CC2)C1` was “inactive”.
As to `COc1ccc2[nH]c(=O)c(CN(Cc3nnnn3CCc3ccccc3)CC3CCCO3)cc2c1` (stereo not drawn), the Potency was 25.1 µM (active).
The same measure, in the same setting: the value for `CCCn1c(=O)c2[nH]c(C3CCCC3)nc2n(CCC)c1=O` was “inactive”; that for `CC(=O)c1cccc(NC(=O)c2ccncc2)c1` was “inactive”.
The same measure, in the same setting: the value for `CC(=O)N1CCN(CCN=CC2=C(O)CC(C)(C)CC2=O)CC1` was “inactive”; that for `COc1ccc(C(=O)Nc2nncs2)c(OC)c1` was “inactive”; that for `CC[C@]1(C)CC(=O)NC1=O` was “inactive”.
As to `c1ccc(Nc2nc(-c3ccncc3)cs2)nc1`, the Potency entry was “inactive”.
Still for that read-out and setting: the value for `O=C(OCCN1CCOCC1)C1(c2ccccc2)CCCCC1` was “inactive”; that for `CCc1ccc(Nc2ncc3c(n2)CC(c2ccco2)CC3=O)cc1` (stereo not drawn) was 20 µM (active).
Turning to `NC[C@@H]1O[C@H](O[C@@H]2[C@H](O[C@@H]3O[C@H](CO)[C@@H](COC[C@H]4O[C@@H](CN)[C@@H](O)[C@@H](O)[C@@H]4N)[C@@H]3O)[C@@H](O)[C@@H](N)C[C@H]2N)[C@@H](N)[C@H](O)[C@@H]1O`, the activity change, negative = inhibition is 1.86% [at 25.6 µM].
On to `COC(=O)Cc1nc2ccccc2[nH]1`, for which the Potency entry is “inactive”.
Same read-out and setting: the value for `Cc1c(NC(=O)C(C)OC(=O)c2cc3c4ccccc4n(C)c3s2)c(=O)n(-c2ccccc2)n1C` (stereo not drawn) was 3.98 µM (active); that for `Oc1cc(O)c2c(c1)OC(c1ccc(O)c(O)c1)C(O)C2` (stereo not drawn) was “inactive”.
Still for that read-out and setting: the value for `CCCn1c(SCC(=O)c2ccc3c(c2)OCCO3)nnc1C(C)C` was “inactive”; that for `O=C1C(c2ccccn2)=[N+]([O-])c2ccccc21` was “inactive”; that for `Cc1ccnc(-n2sc3ccccc3c2=O)n1` was 3.16 µM (active).
Same read-out and setting: the value for `N#Cc1nc(COc2ccc(-c3ccccc3)cc2)oc1NCc1cccnc1` was “inactive”; that for `CCOC(=O)c1cc2n(c1N)-c1ccccc1C2=O` was “inactive”.
Take `CCOC(=O)c1sc(NC(=O)CSc2ncccn2)c(C#N)c1C`: the Potency entry is “inactive”.
On the same count and under the same terms, the value for `Cc1ccc(Br)cc1` was “inactive”; that for `CC(=O)Nc1ccc(-c2cn3cccnc3n2)cc1` was 10 µM (active).
On the same count and under the same terms, the value for `COc1ccc(N)c(C)c1` was “inactive”; that for `COc1ccc(C(c2nnnn2C2CCCCC2)N2CCN(c3ccccc3F)CC2)cc1` (stereo not drawn) was “inactive”; that for `N[C@@H](C(=O)O)c1ccc(P(=O)(O)O)cc1` was “inactive”.
On the same count and under the same terms, the value for `CCCS(=O)(=O)N1CCC(C(=O)NCCc2ccc(OC)c(OC)c2)CC1` was “inactive”; that for `Cn1c(=O)c2c(nc(CN3CCOCC3)n2Cc2ccccc2)n(C)c1=O` was “inactive”; that for `Cc1nc(Nc2ccc3c(c2)OCCO3)c2nnn(Cc3ccccc3Cl)c2n1` was 31.6 µM (active).
